From PubChem BioAssay AID596 (National Center for Advancing Translational Sciences (NCATS), 2007)
About 1,400 (2%) of roughly 71,000 compounds were called active. About 3% were inconclusive and are not listed. Many of the other results were omitted from the sample, so actives are more common in it than they were. A number with no mark means an inactive call. Calls come from the whole dose curve; as a rule, active = well fitted curve in the direction sought with a large enough effect; inconclusive = small, poorly fitted or top-dose-only effect; inactive = no such curve, though single readings can be large or run the other way.

biological target: Microtubule-associated protein tau (Homo sapiens) (UniProt P10636); assay: qHTS Assay for Tau Filament Binding; details: recombinant tau filaments, thioflavin S fluorescence, 15 h, filaments grown with octadecylsulfate alongside compound; series mostly up to 57.1 µM; activity change, negative = inhibition: at the top concentration;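 note: actives lower thioflavin S fluorescence by blocking filaments or displacing dye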
Sequence (P10636 whole entry, looked up): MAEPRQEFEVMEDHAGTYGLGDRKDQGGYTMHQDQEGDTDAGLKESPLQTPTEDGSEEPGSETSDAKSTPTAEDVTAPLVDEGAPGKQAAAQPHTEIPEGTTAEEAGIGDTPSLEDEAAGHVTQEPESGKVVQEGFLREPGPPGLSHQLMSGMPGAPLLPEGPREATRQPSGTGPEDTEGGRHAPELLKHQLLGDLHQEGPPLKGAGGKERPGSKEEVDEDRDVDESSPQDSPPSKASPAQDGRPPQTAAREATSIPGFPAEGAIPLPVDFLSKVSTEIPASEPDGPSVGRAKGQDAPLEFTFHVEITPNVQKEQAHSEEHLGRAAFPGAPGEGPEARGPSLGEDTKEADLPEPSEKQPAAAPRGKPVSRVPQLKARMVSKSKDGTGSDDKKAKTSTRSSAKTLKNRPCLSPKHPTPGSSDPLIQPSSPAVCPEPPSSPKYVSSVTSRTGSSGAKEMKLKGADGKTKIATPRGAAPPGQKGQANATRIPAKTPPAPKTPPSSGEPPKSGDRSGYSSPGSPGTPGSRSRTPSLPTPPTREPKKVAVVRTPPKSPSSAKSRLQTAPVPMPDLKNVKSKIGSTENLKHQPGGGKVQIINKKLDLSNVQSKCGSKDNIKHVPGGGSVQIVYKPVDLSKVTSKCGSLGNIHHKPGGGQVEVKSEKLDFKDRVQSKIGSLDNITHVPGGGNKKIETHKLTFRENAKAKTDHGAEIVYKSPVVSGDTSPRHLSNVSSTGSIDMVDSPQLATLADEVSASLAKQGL
Description: NIH Molecular Libraries Screening Centers Network [MLSCN]
NIH Chemical Genomics Center [NCGC]
Assay Provider: Jeffrey A. Kuret, Ohio State University
Tau monomers form filaments in vitro in the presence of anionic detergents or fatty acids. The dye Thioflavine S (ThS) binds to tau filaments and upon binding, increases in fluorescence several fold. Small molecules that displace ThS binding or prevent filament binding are identified by a reduction in ThS fluorescence. This assay used histidine-tagged, recombinant human tau protein containing the products of exons 2, 3, and 10 that was provided by Jeff Kuret, Ohio State University. To form filaments, 1 uM tau was incubated with 30 uM sodium octadecylsulfate (ODS) in reagent buffer (10 uM thioflavine S, 5 mM 1,4-dithioerythreitol (DTT), 100 mM sodium chloride, 10 mM HEPES pH 7.4) for 15 hrs at 37 C.
NCGC Assay Protocol Summary:
Assay Steps. Two uL/well of 2 uM tau in reagent buffer (10 uM thioflavine S, 5 mM DTT, 100 mM sodium chloride, 10 mM HEPES pH 7.4) was dispensed into solid black 1536-well plates. Twenty-three nL compound was transferred to the assay plate after which 2 uL/well of 60 uM ODS in reagent buffer was dispensed for a final assay volume of 4 uL /well. Following 15 hours of incubation at 37 C, fluorescence was detected by an Envision (Perkin Elmer) using 450/8 nm excitation and 510/23 nm emission.
Keywords: NIH Roadmap, MLSCN, MLI, MLSMR, qHTS, NCGC, Alzheimer's disease, Neurofibrillary lesions, tau, tubulin assembly, microtubule stability, cytoskeletal integrity, fibrillization, thioflavin dyes, Amyloidgenic
% is set by controls: 0 for no effect and ±100 for the full control effect; potency is the fitted concentration of half-maximal effect.

Point of comparison: `CC(c1ccccc1)n1c(NCCCn2ccnc2)nc2c1c(=O)[nH]c(=O)n2C` (configuration not stated), “activity change, negative = inhibition” value -3.1%. Against it:
- c1ccc(CSc2nnc(-c3ccco3)n2Cc2ccccc2)cc1 — higher, 6.8%
- Nc1cc(=O)nc(SCc2ccccc2)n1Cc1ccco1 — lower, -10.8%
- COc1cccc(Cn2c(=O)c(C)nc3cnc(Oc4ccccc4)nc32)c1 — lower, -14.4%
- O=C(O)c1nccnc1C(=O)Nc1ccc(Br)cn1 — higher, -1.2%
- C=CCOC(=O)COCCC(C)C — higher, 13.7%
- O=Cc1c(Cl)cccc1Cl — higher, 4.8%
- CC(=O)OCC(COC(C)=O)OC(C)=O — lower, -6.1%
- O=C(CSc1nnc(-c2cccnc2)n1Cc1ccco1)c1ccc(Cl)cc1 — higher, 1.3%
- CC(Sc1nc2ccccc2c(=O)n1Cc1ccco1)C(=O)c1ccccc1 (configuration not stated) — higher, 14.2%
- O=c1c(CCc2ccccc2)nc2cnc(N3CCNCC3)nc2n1Cc1cccs1 — higher, 19.3%
- Cc1cc(C)cc(N)c1 — higher, 11.7%
- N#Cc1ccc(COC(=O)Cn2nnc(-c3ccccc3)n2)cc1 — lower, -11.5%
- COc1ccccc1NC(=O)C1=C(C)NC2=C(C(=O)CCC2)C1c1ccc(C)o1 (configuration not stated) — higher, 0.5%
- COC(=O)C1=C(C)NC(=O)NC1/C=C/c1ccccc1 (configuration not stated) — higher, 11.1%
- Cc1cccc(C(=O)O)c1 — higher, 0.9%
- CCN(CC)C(=O)c1sc(NC(=O)c2ccco2)c(C#N)c1C — higher, 5.3%
- COc1ccc(NC(=O)c2ccc(OC)cc2)cc1 — higher, 8.2%
- CCCC1CC(C)(C(=O)Cn2[nH]c(=O)ccc2=O)OC1=O (configuration not stated) — higher, 0%
- CCC1(C)Cc2c(sc3nc4n(c(=O)c23)CCCS4)CO1 (configuration not stated) — lower, -15.1%
- COC(=O)C1(C)C=CC2(CCCCC2)N1C(C)=O (configuration not stated) — higher, -2.6%
- Cn1c(=O)c(CCc2ccccc2)nc2cnc(Nc3ccccc3)nc21 — higher, 102%
- CNC(=O)C1(C)C=CC2(CCCCC2)N1C(C)=O (configuration not stated) — higher, -0.4%
- Cc1nn(C(=O)c2ccoc2C)c(N)c1-c1ccccc1 — lower, -16.2%
- C[C@@H]1O[C@@H](O[C@@H]2[C@@H](O)[C@H](OCCc3ccc(O)c(O)c3)O[C@H](CO[C@@H]3O[C@H](CO)[C@@H](O)[C@H](O)[C@H]3O)[C@H]2OC(=O)/C=C/c2ccc(O)c(O)c2)[C@H](O)[C@H](O)[C@H]1O — higher, 5.1%
- CCCC(C(=O)NCc1ccco1)N(C(=O)CNS(=O)(=O)c1ccccc1)C1CCCC1 (configuration not stated) — lower, -19.1%
- CN1CCN(c2ccc(NC(=O)COc3ccc(Cl)cc3Cl)cc2)CC1 — higher, 3.5%
- CC(=O)N1CCC2(CC1)CCN(c1ccncc1)CC2 — higher, 5.9%
- COCCNc1ncnc2ccc(-c3ccccc3CN(C)C)cc12 — higher, 4.2%
- COC(=O)[C@@]1(Cc2ccc(F)cc2)[C@@H]2[C@@H](CC(=O)[C@H]2CC(=O)C(=O)N2CCCC2)CN1C(=O)c1ccccc1 — lower, -4.8%
- C=C(C)C1CC=C(C)C(O)C1 (configuration not stated) — higher, 3.7%
- CC(=O)Oc1ccccc1C(=O)Nc1ncc([N+](=O)[O-])s1 — higher, 0.6%
- O=c1c(CCc2ccccc2)nc2cncnc2n1C1CC1 — lower, -4.1%
- COc1cc(-c2nn3c(-c4cccc(C)c4)nnc3s2)cc(OC)c1OC — higher, 38.8%
- Cc1cccc(NC(=O)C2CCN(S(=O)(=O)c3cccc4cccnc34)CC2)c1 — higher, 1.5%
- COC(=O)CCCCCN1C(=O)NC(c2ccc(-c3ccccc3)cc2)C(C(=O)OCc2ccccc2)=C1C (configuration not stated) — lower, -3.4%
- O=C(CN1CCN(c2ccc(F)cc2)CC1)Nc1cccc(C(F)(F)F)c1 — lower, -3.8%
- O=C(CSc1nnc(-c2ccco2)o1)NCC(=O)c1ccccc1 — lower, -5.7%
- CCCCN(C)C(=O)c1ccc2c(c1)N(CC)C(=O)c1ccccc1S2(=O)=O — higher, 5.4%
- COC(=O)Nc1ncc(CN2C(=O)c3ccccc3C2=O)s1 — higher, 1.9%
- CCOc1ccccc1N=C1NC(=O)CS1 — lower, -6%
- CCc1ccc(CCC(=O)Nc2ccc(S(N)(=O)=O)cc2)o1 — lower, -6.1%
- COC(=O)c1ccc2c(=O)n(CC3CCCO3)c(=S)[nH]c2c1 (configuration not stated) — higher, 6.1%
- CCn1c(=N)c(C(=O)NCCCOC)cc2c(=O)n3cccc(C)c3nc21 — higher, -2.4%
- O=C(Nc1ccccc1)Nc1ccccc1C(=O)NCc1ccco1 — lower, -4.8%
- Cc1cccn2c(=O)c3cc(C(=O)NCc4ccccn4)n(C)c3nc12 — higher, 9.9%
- CCOc1ccccc1C(=O)NCc1ccco1 — higher, 20.9%
- C[C@]1(C(=O)NCCc2c[nH]c3ccccc23)C=C[C@@H](Cc2ccccc2)N1C(=O)c1ccccc1 — higher, 78.2%
- Cn1cccc1C(=O)N1CCC2(CC1)CN(c1cccc(-c3ccccc3)c1)C2 — lower, -8.2%
- CC(=O)CC(C)C — lower, -8.5%
- COC(=O)c1ccc(C(NC(=O)OCc2ccccc2)/C(C)=C/[C@@H](C)C(=O)NCc2cc(C)on2)cc1 (some centres not stated) — lower, -4.6%
- COC(=O)[C@H]1C[C@@H]1[C@H](NC(=O)Oc1ccc(F)cc1)c1ccccc1 — lower, -3.2%
- CCOC(=O)c1ccn(-c2nc(-c3ccco3)cc(C(F)(F)F)n2)n1 — lower, -22.9%
- FC(F)(F)c1cc(-c2ccco2)nc(N2CCOCC2)n1 — higher, 4%
- CCC[C@@H]1C[C@@]1(CCC)C(NS(=O)(=O)c1cccc2cccnc12)c1ccc(Cl)cc1 (some centres not stated) — lower, -15.3%
- CN(C)C(=O)/N=N\C(=O)N(C)C — lower, -7.5%
- CCCc1cc(=O)[nH]c(SCc2ccc(C#N)cc2)n1 — higher, 2.2%
- COc1ccc(Cc2nnc(NS(=O)(=O)Cc3ccccc3)s2)cc1 — higher, -0.8%
- CCc1nnc(NC(=O)CSc2nnc(Cc3ccccc3)n2-c2ccc(OC)cc2)s1 — lower, -7.8%
- COC(=O)N1CCC2(CCCN(c3ccncc3)C2)CC1 — higher, 19.9%
- Cc1cccn2c(=O)c3cc(C#N)c(=O)n(CCCN4CCOCC4)c3nc12 — higher, 2.6%
- O=C1C(c2[nH]c3ccccc3c2O)=Nc2ccccc21 — lower, -20%
- Cc1cc2ccccc2n2c(SCC(=O)N3CCN(C(=O)c4ccco4)CC3)nnc12 — higher, 6%
- O=C1c2ccccc2C(O)N1Cc1ccccc1 (configuration not stated) — higher, 2.9%
- CCOC(=O)Cn1c2c(c(-c3ccccc3OC)cc1=O)CCCC2 — higher, 0.5%
- COCCn1c(=O)[nH]c2cc(C(=O)NCc3cccnc3)ccc2c1=O — higher, 6.2%
- CCSc1ncnc2c(C#N)c3n(c12)CCCCC3 — higher, 11.1%
- CC(C)C[C@@H](CC(=O)N[C@@H](CCC(=O)O)CC(=O)O)NC(=O)[C@@H]1CCCC[C@H]1NC(=O)C[C@@H](NC(=O)C[C@H](CO)NC(=O)[C@@H]1CCCC[C@H]1N)C(C)C — lower, -3.3%
- CCC(C)(C(=O)NC1CCCC1)N(C(=O)CNC(C)=O)c1ccc(C)cc1 (configuration not stated) — lower, -10.2%
- Cn1c(-c2ccco2)nc2cc3ccccc3cc21 — higher, 97.4%
- Cc1nn2c3ccccc3nc2n(C)c1=O — lower, -16.6%

`c1ccc(CSc2nnc(-c3ccco3)c(-c3ccco3)n2)cc1` was tested, and the Potency was 7.94 µM (active).
With `CCS(=O)(=O)N(C)[C@@H]1c2cc(C#N)ccc2OC(C)(C)[C@H]1O` the Potency was 39.8 µM (active).
`Clc1cccc(-c2nc3nc4ccccc4nc3n2Cc2ccco2)c1` was tested, and the Potency was 15.8 µM (active).
With `N#Cc1c(N)sc2c1CCN(C(=O)OCc1ccccc1)C2` the Potency was 15.8 µM (active).
With `COC(=O)C1=C(C)NC2=C(C(=O)c3ccccc32)C1c1ccc(-c2ccc(C(=O)O)cc2)o1` (configuration not stated) the Potency was 25.1 µM (active).
In the case of `COc1ccc(C(=O)N/N=C2/C(=O)c3c(C)cc(C)cc3CC2(C)C)cc1`, the Potency is reported as 5.01 µM (active).
`CN(C)CCSc1nc(N)c2c3c(sc2n1)COC(C)(C)C3` was tested, and the Potency was 12.6 µM (active).
In the case of `Cc1nn2c(c1-c1ccccc1)N=C(c1ccco1)CC2c1ccccc1` (configuration not stated), the Potency is reported as 10 µM (active).
With `CC(=O)N1CCN(c2ccc(NCc3ccc(C(C)C)cc3)cc2)CC1` the Potency was 25.1 µM (active).
For `O=c1cc(-c2ccc(O)c(O)c2)oc2cccc(O)c12`, the Potency was 39.8 µM (active).
In the case of `Cc1ccc(/C(=C/CN2CCCC2)c2ccccn2)cc1`, the Potency is reported as “inactive”.
For `c1ccc(-c2cc(-c3nnc4sc(-c5ccccn5)nn34)[nH]n2)cc1`, the Potency was 1 µM (active).
For `CCN1C(=O)c2cccc3c(N)ccc1c23`, the Potency was 25.1 µM (active).
`Oc1ccc(O)c2c(O)cccc12` was tested, and the Potency was 5.01 µM (active).
With `C[N+](C)(C)CCCCCNCC12CC3CC(CC(C3)C1)C2` the Potency was 31.6 µM (active).
For `COc1ccc(CNC(=O)c2cc3c(=O)n4ccccc4nc3n(CC3CCCO3)c2=N)cc1` (configuration not stated), the Potency was 2.51 µM (active).
`COc1ccc(CCn2c(=N)c(C(=O)NCc3ccco3)cc3c(=O)n4cccc(C)c4nc32)cc1` was tested, and the Potency was 2 µM (active).
With `O=C(NCc1ccco1)c1cccn2c(=O)c3cc(Br)ccc3nc12` the Potency was 25.1 µM (active).
For `COC(=O)c1cnn2c(C(F)(F)F)cc(-c3ccco3)nc12`, the Potency was 15.8 µM (active).
In the case of `COc1ccc(Cc2nnc(NC(=O)Cc3cccs3)s2)cc1`, the Potency is reported as 25.1 µM (active).
In the case of `CC[N+](C)(CC)CCC[n+]1c(-c2ccccc2)c2cc(N)ccc2c2ccc(N)cc21`, the Potency is reported as 1.58 µM (active).
For `CCSC1=C(C#N)C(=O)n2c1cc1c2CCCC1`, the Potency was 25.1 µM (active).
`C=CC(=O)OCCOCCOCCOCCOC(=O)C=C` was tested, and the Potency was “inactive”.
`c1coc(-c2nc3nc4ccccc4n3nc2-c2ccco2)c1` was tested, and the Potency was 3.16 µM (active).

Point of comparison: `CCCC[C@H]1C(=O)N(c2ccccc2)N(c2ccc(O)cc2)C1=O`, “activity change, negative = inhibition” value -14.5% [at 25.6 µM]. Against it:
- NC[C@@H]1O[C@H](O[C@@H]2[C@H](O[C@@H]3O[C@H](CO)[C@@H](COC[C@H]4O[C@@H](CN)[C@@H](O)[C@@H](O)[C@@H]4N)[C@@H]3O)[C@@H](O)[C@@H](N)C[C@H]2N)[C@@H](N)[C@H](O)[C@@H]1O — higher, -1.7% [at 25.6 µM]

Point of comparison: `O=C(O)[C@H](CCc1ccccn1)c1ccccc1`, activity change, negative = inhibition -5.3% [at 11.4 µM]. Against it:
- CC(C)CSC[C@@H]1O[C@H](n2cnc3c(N)nccc32)[C@H](O)[C@@H]1O — higher, -0.6% [at 11.4 µM]
- NC1(C(=O)OCc2ccccc2)CCCC1 — higher, 6.1% [at 11.4 µM]
- O=C1NC(=O)[C@@](Cc2ccccc2)(c2cccnc2)N1 — higher, -0.4% [at 11.4 µM]
- C[C@H](CCC(=O)O)[C@H]1CC[C@@H]2[C@H]3CC[C@H]4C[C@H](O)CC[C@@]4(C)[C@@H]3CC[C@@]21C — higher, 11.3% [at 11.4 µM]
